Laboratory results from PubChem BioAssay AID1851 (National Center for Advancing Translational Sciences (NCATS), 2009).
Values joined by “and” are separate entries in the source; they are usually repeats but may differ in a detail not shown here. Equal entries are not always repeated. The campaign covered roughly 16,000 compounds. About 2,600 (16%) were called active. Not shown: some 20% with an inconclusive outcome. Calls follow the shape of the dose curve; as a rule, active = well fitted curve in the direction sought with a large enough effect; inconclusive = small, poorly fitted or top-dose-only effect, or effect the other way; inactive = no such curve, though single readings can be large or run the other way. These entries were drawn from the full list. Some compounds were tested as several samples or in several runs, with calls that do not always agree.

Each molecule was assayed against Cytochrome P450 2D6 (Homo sapiens) (UniProt P10635) (assay: Cytochrome panel assay with activity outcomes). Conditions: recombinant CYP, pro-luciferin dealkylation, luminescence, p450-cyp2d6; series mostly up to 57.1 µM; activity, negative = inhibition: at the top concentration.
Cytochrome P450 2D6 (Homo sapiens), sequence (P10635 whole entry, looked up): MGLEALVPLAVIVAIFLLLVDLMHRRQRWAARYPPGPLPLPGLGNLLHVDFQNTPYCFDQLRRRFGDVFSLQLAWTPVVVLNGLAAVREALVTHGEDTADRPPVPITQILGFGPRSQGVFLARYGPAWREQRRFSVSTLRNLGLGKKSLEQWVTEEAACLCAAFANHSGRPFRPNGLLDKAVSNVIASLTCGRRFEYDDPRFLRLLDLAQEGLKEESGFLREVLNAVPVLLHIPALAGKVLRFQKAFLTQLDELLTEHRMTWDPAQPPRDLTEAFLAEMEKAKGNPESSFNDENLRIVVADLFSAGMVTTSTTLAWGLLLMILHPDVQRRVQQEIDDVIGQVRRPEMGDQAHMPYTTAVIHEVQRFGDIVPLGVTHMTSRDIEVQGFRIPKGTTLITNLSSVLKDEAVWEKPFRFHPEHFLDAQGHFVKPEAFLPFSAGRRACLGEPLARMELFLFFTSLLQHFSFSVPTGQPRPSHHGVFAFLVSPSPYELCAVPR
% is scaled to controls: 0 for no effect and ±100 for the full control effect.

SMILES	activity, negative = inhibition	AC50
C[C@@H](C(=O)Cc1ccc2ccccc2c1)[C@@H]1C[C@@]1(C)[C@@H](NP(=O)(c1ccccc1)c1ccccc1)c1ccccc1	6.45% (inactive)	–
C1CCN(CC[C@@H]2CCCCN2)CC1	-9.75% [at 11.4 µM] (inactive)	–
CCOC(=O)C1=C(C)NC(=O)NC1c1ccoc1 (configuration not stated)	12% (inactive)	–
COC(=O)CCC(=O)NNC(=O)CCCOc1ccc(Cl)cc1Cl	–	inactive
COc1ncc2nc(CCc3ccccc3)c(=O)n(CCc3ccccc3)c2n1	-5.83% (inactive)	–
Oc1cc(O)c2c(c1)O[C@H](c1ccc(O)c(O)c1)[C@@H](O)[C@@H]2c1c(O)cc(O)c2c1O[C@@H](c1ccc(O)c(O)c1)[C@H](O)C2	-5.15% [at 11.4 µM] (inactive)	–
CC(C)CO/N=C1/C[C@@H](O)[C@@H](O)[C@@H]2[C@@H]3C(=O)N([C@@H](C)c4ccccc4)C(=O)[C@H]3CC[C@@H]12	17.4% [at 11.4 µM] (inactive)	–
COc1ccc(NC(=O)CSC2=NC(=O)CC(C)=N2)cc1	-4.11% (inactive)	–
O=C(N/N=C/c1ccco1)c1ccccn1	-14.7% (inactive)	–
CC(C)(C)COS(=O)OCC(C)(C)C	-1.05% [at 11.4 µM] (inactive)	–
C[C@@H]1C[C@@H]2[C@H]3CCC4=CC(=O)C=C[C@]4(C)[C@]3(Cl)[C@@H](O)C[C@@]2(C)[C@@]1(O)C(=O)CO	15% (inactive)	–
CN1CCCC[C@@H]1CCN1CCCCC1	-1.48% [at 11.4 µM] (inactive)	–
COc1ccccc1-c1nc(N2CCN(C)CC2)c2ccccc2n1	-14.6% (inactive)	–
O=c1c2ccccc2c(-c2ccc(Br)cc2)nn1Cc1ccccc1	-19.5% (inactive)	–
O=C(O)c1cc2cc(Cc3cccnc3)ccc2o1	5.07% (inactive)	–
C[N+]1(C)C[C@@H](O)C[C@@H]1C(=O)[O-]	3.69% [at 25.6 µM] (inactive)	–
Clc1ccc(CSc2nccn2Cc2ccccc2)cc1	–	5.01 µM (active)
CCOC(=O)N1CCN(c2c(-c3ccccc3)c3cc(Cl)ccc3[nH]c2=O)CC1	–	0.355 µM (active)
NC(=O)c1ccc(C2SCC(=O)N2Cc2ccccc2)cc1 (configuration not stated)	0.406% (inactive)	–
COc1ccc(C[C@@H]2C(=O)N[C@H](C)C(=O)N(C)[C@@H]3Cc4ccc(cc4)Oc4cc(ccc4O)C[C@H](C(=O)N[C@@H](C)C(=O)N[C@H](C)C(=O)N2C)N(C)C3=O)cc1	-5.02% [at 11.4 µM] (inactive)	–
CCOC(=O)c1c(C)c(C(=O)N2CCCCCC2)c(C)n1C	–	11.2 µM (active)

SMILES	activity, negative = inhibition	AC50
C/C(=N/O)c1ccc2cc(Br)c3ccccc3c2c1	–	0.0251 µM (active)
O=C(Cc1ccccc1)NCCSCc1ccc(Cl)cc1	–	3.16 µM (active)
CC(C)Cn1cnc2c(Sc3c([N+](=O)[O-])ncn3C)nc(N)nc21	8.92% [at 11.4 µM] (inactive)	–
CC(=O)NCCNc1ncnc2ccc(-c3ccccc3C#N)cc12	-9.82% (inactive)	–
CCOc1ccc(N(C(C)C(=O)N/N=C(\C)c2cccc(NC(=O)c3ccccc3)c2)S(C)(=O)=O)cc1 (configuration not stated)	-2.54% (inactive)	–
N#CCCn1nnc2ccccc21	-4.37% (inactive)	–
Cn1cccc1C(=O)N1CCC2(CCN(Cc3ccccc3)CC2)CC1	–	7.94 µM (active)
COc1ccccc1-c1cc(NCc2ccccc2)ncn1	–	20 µM (active)
CC(=O)N[C@@H]1CONC1=O	18.4% [at 11.4 µM] (inactive)	–
CC(C)CN1CCC2(CC1)CCN(C(=O)c1cc(C(F)(F)F)cc(C(F)(F)F)c1)CC2	-6.51% (inactive)	–
Cc1sc(N/N=C/C=C/c2ccccc2)nc1-c1ccccc1	-10.8% (inactive)	–
CC[C@@]1(O)C(=O)COc2c1cc1n(c2=O)Cc2c-1nc1cccc(C(C)C)c1c2[Si](C)(C)C	-5.56% (inactive)	–
C=CC[C@H](N)C(=O)O	1.56% (inactive)	–
Nc1nccc(Nc2ccc(S(N)(=O)=O)cc2)n1	-5.16% [at 11.4 µM] (inactive)	–
COc1ccc(S(=O)(=O)Nc2cccc(Cl)c2)cc1OC	-24.4% (inactive)	–
Cc1ccc(OCC(=O)NNC(=O)c2cc3ccccc3o2)cc1C	16.4% (inactive)	–
COc1ncc2nc(-c3cn(C)c4ccccc34)c(=O)n(-c3ccccc3)c2n1	3.2% (inactive)	–
N#CCCSC(=S)[C@H]1CCCC1=N	-9.64% [at 11.4 µM] (inactive)	–
CC(=O)NCCc1ccc(O)c(O)c1	-0.325% (inactive)	–
CN1CCC[C@@H](CC2c3ccccc3Sc3ccccc32)C1	–	0.316 µM (active)
Cn1c(=O)c2[nH]c(CCS)nc2n(C)c1=O	4.9% [at 11.4 µM] (inactive)	–

SMILES	activity, negative = inhibition	AC50
COC(=O)N1CCC2(CC1)CCN(C(c1ccccc1)c1ccccc1)CC2	–	7.94 µM (active)
c1cnc(Nc2nc(-c3ccc4ccccc4c3)cs2)nc1	-6.94% (inactive)	–
O=[N+]([O-])c1cc(F)c(N2CCOCC2)cc1N1CCCCC1	–	10 µM (active)
CCCCNc1c(C(=O)OCC)c(C)nc2c1cnn2CC	–	inactive and 200 nM (active)
N#C[C@H]1CN[C@H](N)N[C@@H]1N	8.31% [at 11.4 µM] (inactive)	–
CCCCC(=O)Nc1ccc(C(=O)NNC(=O)CCc2ccccc2)cc1	8.04% (inactive)	–
C#CCSc1n[nH]c(-c2ccco2)n1	-1.01% [at 11.4 µM] (inactive)	–
COC(=O)N1CCC[C@@]2(CCN(C(=O)Nc3ccccc3)C2)C1	4.3% (inactive)	–
COc1cccc([C@H](O)Cn2cc(-c3ccc(CON=C(C)C)cc3)nn2)c1	4% [at 11.4 µM] (inactive)	–
COc1ccc(NC(=O)CCNS(=O)(=O)c2ccc3c(c2)c(=O)n(C)c(=O)n3C)cc1	1.38% (inactive)	–
CCOC(=O)CCN1C(=O)[C@H]2[C@H]3[C@H](O)[C@H](O)C/C(=N/OC/C=C(\C)CCC=C(C)C)[C@H]3CC[C@@H]2C1=O	1.08% [at 11.4 µM] (inactive)	–
COC(=O)[C@@]1(Cc2ccccc2)[C@H]2c3cc(C(=O)N4CCCC4)n(Cc4nc5ccccc5[nH]4)c3C[C@H]2CN1C(=O)c1ccccc1	–	7.94 µM (active)
NC1=NC(=O)/C(=C/c2cccs2)S1	20.3% (inactive)	–
CCOC(=O)c1cnn(-c2nc(-c3cccc(F)c3)cs2)c1C(F)(F)F	-12.3% (inactive)	–
COc1cc(C)ccc1OCCOc1cc(C)ccc1Cl	-13.3% (inactive)	–
Cc1cccc(NC(=S)NNC(=O)CC(C)O)c1C (configuration not stated)	-3.05% (inactive)	–
Cc1noc(C)c1-c1cc(NC2CCNCC2)ncn1	7.12% (inactive)	–
C=CCSc1nc2c(sc3nc(C)cc(C)c32)c(=O)[nH]1	2.23% (inactive)	–
CCCc1nn2c(=O)c(C(c3ccc(C)cc3)c3c(O)nc4sc(CCC)nn4c3=O)c(O)nc2s1	3.03% (inactive)	–
N=c1n(CCN2CCOCC2)c2ccccc2n1CC(=O)c1ccc(Cl)c(Cl)c1	–	2 µM (active)
